ATXN viability: reduces viability in counter-screen for ATXN expression inhibitors; S2 cells (HEK-293 line with an ATXN2-luciferase reporter) viability, CellTiter-Fluor protease fluorescence, 24 h; Potency, µM (titrated, usually from 56.7 µM), hits mostly cytotoxic; 0.49% of 400,000 active; further: nearly all actives have a fitted effect of over 40% in size
ATXN2 expr inh: reduces ATXN2 reporter expression in HEK-293 cells; HEK-293 ATXN2-luciferase reporter, luminescence, 24 h; Potency, µM (highest dose often 57 µM), usual class: inhibitors; 0.72% of 360,000 active; AID 1745845; further: nearly all actives have a fitted effect of over 55% in size
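qHTS (up to 57 uM final) was run with 24 h compound exposure of reporter cells at 37 °C. Each well was multiplexed: SteadyGlo luminescence measured ATXN2-luciferase expression after a fluorogenic Gly-Phe-AFC viability readout (25 uM final).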
HepG2 tox: kills HepG2 cells in TGF-b inhibitor counter-screen | 0.76% of 410,000 active | HepG2 CAGA-GFP viability, ATP luminescence, 18 h | Potency, µM (doses to about 46.1 µM), hits mostly cytotoxic | AID 588856
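CellTiter-Glo luminescence gave cytotoxicity after 18 hours at 37 degrees C. The cells were HepG2 CAGA-GFP in 1% FBS DMEM, stimulated with 500 pg/mL TGF-beta after compound addition. %Activity was normalised to no-cell wells (complete cell-killing) and DMSO (no toxicity), and curves were fitted and classified.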
TGFb SMAD3 inh: TGF-b pathway inhibition. HepG2 CAGA-GFP TGF-b/SMAD3 reporter, GFP fluorescence, 18 h; TGF-beta stimulated, 500 pg/mL final. Potency, µM (titrated, usually from 46.1 µM), hits mostly inhibitors. 1.2% of 410,000 active; further: nearly all actives have a fitted effect of over 65% in size
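HEPG2 CAGA-GFP cells (1000/well, DMEM with 1% FBS) were pre-incubated 2 h at 37 degrees C, given compound by pin tool, then stimulated with TGF-beta at 500 pg/mL final for 18 h before per-cell GFP fluorescence imaging.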
HTT ATP protect: cytoprotection in Huntington HTT-Q103 PC12 cell model; PC12 HTT-Q103 induced, cytoprotection, ATP luminescence, 40 h; Potency, µM (titrated, usually from 56.4 µM), usual class: activators; 0.14% of 230,000 active; AID 1471; further: nearly all actives have a fitted effect of over 45% in size
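PC12 cells with ecdysone-inducible HTT exon 1 Q103-GFP, induced with 100 nM tebufenozide and co-treated with library compounds in a dose series (1536-well, 1500 cells/well). Cytoprotection read as ATP content by ATPlite luminescence.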
HTT aggregate: inhibitors of mutant huntingtin aggregate formation in PC12 cells. PC12 HttQ103-GFP aggregates, Acumen cytometry, 40 h. Potency, µM (top dose mostly 46.1 µM), actives largely listed as inhibitors. 1.1% of 220,000 active; further: nearly all actives have a fitted effect of over 60% in size
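PC12 cells stably carrying ecdysone-inducible HTT exon 1 Q103–GFP were induced with tebufenozide (100 nM final) and treated with library compounds in titration. GFP aggregates in lysates were counted by laser scanning cytometry.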
Hits are given with their value; [ ] = dose if it differs, or a comment. The list is not random: actives were taken first. Their share in the collection is about 2.8%. The call rests on the fitted dose curve; in most records, active means well fitted curve in the direction sought with a large enough effect; inconclusive means small, poorly fitted or top-dose-only effect, or another doubt; inactive means no such curve, though single readings can be large; an effect the other way counts as inactive or inconclusive.

What do the screens show for `CCc1ccc(OCC(=O)NC(NC(=S)Nc2ccccc2C)C(Cl)(Cl)Cl)cc1` (stereo not drawn)?
ATXN viability: inconclusive; ATXN2 expr inh: inconclusive; HepG2 tox: inactive; TGFb SMAD3 inh: inconclusive; HTT ATP protect: inactive[10 µM]; HTT aggregate: inactive

How did COc1cc(=O)n2c(c1C(=O)N(C)Cc1nonc1C)CCN(C(=O)c1ccc(C)c(C)c1)CC2 do in these assays?
ATXN viability: inactive

How did O=C(NCC1CCCCC1)c1nnc(C(=O)NCC2CCCCC2)c2c1[nH]c1ccccc12 do in these assays?
HTT ATP protect: inactive

What do the screens show for `Cc1onc(-c2c(F)cccc2Cl)c1C(=O)c1ccccc1O`?
ATXN viability: inactive; ATXN2 expr inh: inactive; HepG2 tox: 5.62µM; TGFb SMAD3 inh: inactive; HTT ATP protect: inactive[10 µM]; HTT aggregate: inactive[9.22 µM]

Results for O=C(NNC1=C(C(=O)C(F)(F)F)CCC1)c1ccc(Br)cc1 ?
ATXN viability: inconclusive; ATXN2 expr inh: inconclusive; HepG2 tox: 10µM; TGFb SMAD3 inh: 16µM; HTT ATP protect: inactive; HTT aggregate: 11µM

Results for COc1ccccc1CNc1ncnc2ccc(-c3cccc(NS(C)(=O)=O)c3)cc12 ?
HTT ATP protect: inactive

How did O=C(c1cc(C2CC2)nc2ccc(Br)cc12)N1N=C(C(F)F)CC1(O)C(F)F (stereo not drawn) do in these assays?
ATXN viability: inconclusive; ATXN2 expr inh: inconclusive; HepG2 tox: inactive; TGFb SMAD3 inh: 7.94µM; HTT ATP protect: inactive[10 µM]; HTT aggregate: inconclusive

What do the screens show for `CC(C)C[C@H](NC(=O)c1[nH]cnc1C(=O)N[C@@H](C)C(=O)OC(C)(C)C)C(=O)OC(C)(C)C`?
ATXN2 expr inh: inactive; HepG2 tox: 11.2µM; TGFb SMAD3 inh: inconclusive; HTT ATP protect: inactive[10 µM]; HTT aggregate: inactive[9.22 µM]

How did CCCCS(=O)(=O)c1oc(-c2ccc(F)cc2)nc1S(=O)(=O)c1ccc(C)cc1 do in these assays?
HepG2 tox: 3.55µM; TGFb SMAD3 inh: 4.47µM

Results for CC/C=C\C/C=C\C/C=C\C/C=C\C/C=C\C/C=C\CCC(=O)O[C@H](COCCCCCCCCCCCCCCCC)COP(=O)([O-])OCC[N+](C)(C)C ?
HTT ATP protect: inactive

How did COc1cccc(CNc2ncnc3sc(C(=O)N4CC5CCC4C5)c(C)c23)c1OC (stereo not drawn) do in these assays?
ATXN viability: inactive

Results for O=C(NCc1cccnc1)C1CCN(Cc2cc3ccccc3n2Cc2ccccc2)CC1 ?
ATXN viability: inactive; ATXN2 expr inh: inactive; HepG2 tox: inactive; TGFb SMAD3 inh: inconclusive

Results for COC(=O)c1c(C)[nH]c(C)c1-c1ccccc1Cl ?
ATXN viability: inconclusive; ATXN2 expr inh: inactive; HepG2 tox: inactive; TGFb SMAD3 inh: inactive; HTT ATP protect: inactive; HTT aggregate: 8.9µM

Results for COc1ccc(/C=N/NC(=O)c2ccco2)cc1Cn1nc(C)cc1C ?
ATXN viability: inactive; ATXN2 expr inh: inactive; HepG2 tox: inactive; TGFb SMAD3 inh: inactive; HTT ATP protect: inactive[0.074 µM]; HTT aggregate: inactive

How did COc1cccc(-c2cnc3c(NC=O)cc(-c4ccoc4)cn23)c1 do in these assays?
ATXN viability: inconclusive; ATXN2 expr inh: inactive; HepG2 tox: inactive; TGFb SMAD3 inh: inconclusive

How did COc1ccc(-c2n[nH]c(C)c2-c2cnn(-c3ccccc3)c2)c(O)c1 do in these assays?
ATXN viability: inactive; ATXN2 expr inh: inactive; HepG2 tox: inactive; TGFb SMAD3 inh: 13µM; HTT ATP protect: inactive; HTT aggregate: inactive

Results for O=C1CC(c2ccccc2)Cc2[nH]c(=O)c(C(=O)Nc3ccc(OC(F)(F)F)cc3)cc21 (stereo not drawn) ?
ATXN viability: 25µM; ATXN2 expr inh: inactive; HepG2 tox: inactive; TGFb SMAD3 inh: inactive

How did Cc1ccc(C(C)(C)C)cc1S(=O)(=O)N1CC(=O)Nc2ccccc21 do in these assays?
ATXN2 expr inh: inactive; HepG2 tox: inactive; TGFb SMAD3 inh: inactive

What do the screens show for `CC(=O)c1ccc(NC(=O)c2noc3c2CCC3)cc1`?
ATXN viability: inactive; ATXN2 expr inh: 4µM; HepG2 tox: inactive; TGFb SMAD3 inh: inactive; HTT ATP protect: inactive; HTT aggregate: inactive

Results for CC1CCN2c3cc(Cl)ccc3CC3(C(=O)OC(C)(C)OC3=O)C2C1 (stereo not drawn) ?
HepG2 tox: inactive; TGFb SMAD3 inh: inactive

What do the screens show for `Cc1nc(-c2ccc(S(=O)(=O)N3CCN(C4c5ccccc5-c5ccccc54)CC3)s2)cs1`?
ATXN viability: inactive; ATXN2 expr inh: inactive; HepG2 tox: inactive; TGFb SMAD3 inh: inactive; HTT ATP protect: inactive[10 µM]; HTT aggregate: inactive[9.22 µM]

Results for Cc1cc(C)cc(NS(=O)(=O)c2ccc3[nH]cc(C(=O)NCCc4ccccc4)c(=O)c3c2)c1 ?
ATXN viability: inconclusive; ATXN2 expr inh: inactive; HepG2 tox: inactive; TGFb SMAD3 inh: inactive

Results for CC(C)NC(=O)Nc1cccc2c1O[C@H](CN(C)C(=O)Nc1ccc(C(F)(F)F)cc1)[C@@H](C)CN([C@H](C)CO)C2=O ?
ATXN viability: inactive; ATXN2 expr inh: inactive; HepG2 tox: inactive; TGFb SMAD3 inh: inactive

How did Cc1cc(C)nc(SCc2ccc(F)cc2)n1 do in these assays?
ATXN viability: inactive; HepG2 tox: inactive; TGFb SMAD3 inh: inactive; HTT ATP protect: 3.2µM; HTT aggregate: inconclusive

How did CCOC(=O)C(CS)NCCN[C@@H](CS)C(=O)OCC (stereo partly drawn) do in these assays?
HTT ATP protect: inactive; HTT aggregate: inactive

Results for CC(C)N1CCC2(CC1)N=C(c1ccc3c(c1)OCO3)CC(c1cc(Cl)ccc1O)N2 (stereo not drawn) ?
ATXN viability: inconclusive; ATXN2 expr inh: inconclusive; HepG2 tox: 11µM; TGFb SMAD3 inh: inconclusive; HTT ATP protect: inactive[10 µM]; HTT aggregate: inconclusive

How did COc1cc(CCc2ccccc2)c(C(=O)O)c(O)c1C/C=C(/C)CCC=C(C)C do in these assays?
ATXN viability: inactive; ATXN2 expr inh: inactive; HepG2 tox: 14µM; TGFb SMAD3 inh: 13µM

Results for Cc1cccc(-c2cnc(C)nc2C2CCCN(C(=O)c3cccc(Cn4cccn4)c3)C2)c1 (stereo not drawn) ?
ATXN viability: inactive

Results for CC1CCN(C(=O)c2[nH]cnc2C(=O)N[C@@H](C)C(=O)OCc2ccccc2)CC1 ?
ATXN viability: inactive; ATXN2 expr inh: inactive; HepG2 tox: inactive; TGFb SMAD3 inh: 11.2µM; HTT ATP protect: inactive[10 µM]; HTT aggregate: inactive[9.22 µM]

How did CN1/C(=C\C=C2/SC(=S)NC2=O)C(C)(C)c2ccccc21 do in these assays?
ATXN viability: 28µM; HepG2 tox: inactive; TGFb SMAD3 inh: inactive; HTT ATP protect: inactive[10 µM]; HTT aggregate: inactive[9.22 µM]

What do the screens show for `O=C(c1ccccc1)C(CCC(CN1CCOCC1)C(=O)c1ccccc1)CN1CCOCC1` (stereo not drawn)?
ATXN2 expr inh: 22µM; HepG2 tox: inactive; TGFb SMAD3 inh: inconclusive; HTT ATP protect: inactive; HTT aggregate: inconclusive

How did C=CCOC(=O)C(C(=O)CC)C(NC(=O)OC)c1ccc(F)cc1 (stereo not drawn) do in these assays?
HTT ATP protect: inactive[10 µM]

Screening data (PubChem)
